Measurements as given in PubChem BioAssay (NCI).
This is part of a sample that, as a whole, favours compounds with a hit. Of some 79,000 tested, about 15% had one in any assay. Rule as the data show it: active = growth inhibition above about 70%; inactive = the rest.

Columns and labels:
[1] = NCI Yeast Anticancer Drug Screen. Data for the rad50 strain (AID 155);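 also: 0% = growth of vehicle-only cultures of the same strain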; conditions: S. cerevisiae rad50 strain growth inhibition; at 50.0 µM; active compounds read high
Procedure, shortened: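 Relative growth inhibition (compound vs vehicle) was measured in yeast with a defined repair-gene alteration.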

[2] = NCI Yeast Anticancer Drug Screen. Data for the mec2-1 strain (AID 157); conditions: S. cerevisiae mec2-1 strain, at 50.0 µM, active compounds read high
Procedure, shortened: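 Growth inhibition is read against vehicle-treated controls after compound exposure of the mec2-1 yeast strain, which is defective in DNA damage repair or cell cycle control.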

[3] = NCI Yeast Anticancer Drug Screen. Data for the sgs1 mgt1 strain (AID 161);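 also: 0% = growth of cultures given vehicle only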; conditions: S. cerevisiae sgs1 mgt1 strain, at 50.0 µM, active compounds read high
Procedure, shortened: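 Yeast cells carrying a defined DNA-repair defect were exposed to test compounds. Growth inhibition was measured relative to vehicle-treated controls.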

[4] = NCI Yeast Anticancer Drug Screen. Data for the cln2 rad14 strain (AID 165);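 also: 0% = growth equal to vehicle treated cultures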; conditions: S. cerevisiae cln2 rad14 strain, at 50.0 µM, active compounds read high
Procedure, shortened: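 Growth inhibition, relative to vehicle-treated controls, is the read-out. The test organism is a yeast strain with defined genetic alterations, cln2 rad14.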

[5] = NCI Yeast Anticancer Drug Screen. Data for the bub3 strain (AID 167); conditions: S. cerevisiae bub3 mutant strain, at 50.0 µM, active compounds read high
Procedure, shortened: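 Screening used yeast with an engineered genetic alteration affecting cell cycle control. Compound-exposed cultures were compared with vehicle cultures, and reduced growth was taken as inhibition.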

[6] = NCI Yeast Anticancer Drug Screen. Data for the mlh1 rad18 strain (AID 175); conditions: S. cerevisiae mlh1 rad18 strain growth inhibition; at 50.0 µM; active compounds read high
Procedure, shortened: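 Cells of a genetically altered yeast strain, deficient in DNA damage repair, were treated with compound. Their growth was then compared with that of vehicle-treated cultures to give inhibition.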

Measured: growth inhibition

Cc1nc2nc[nH]n2c1N=Nc1ccccc1
inactive: [1] -28.3% | [2] -2.55% | [3] -9.5% | [4] -13% | [5] 7.5% | [6] 9.5%

CCn1c(=O)c2[nH]c(Br)nc2n(CC)c1=O
inactive: [1] 1.95% | [2] -0.6% | [3] 5.95% | [4] -6.85% | [5] 0.3% | [6] -9.45%

O=C(COc1ccc(Cl)c(Cl)c1)NCc1cccc([N+](=O)[O-])c1
inactive: [1] 4.9% | [2] -15.8% | [3] -8.4% | [4] 2.2% | [5] 14.9% | [6] 34%

COc1cccc(-c2nnc(-c3cccc(OC)c3)o2)c1
inactive: [1] 25.4% | [2] -12.1% | [3] 16.6% | [4] 1.95% | [5] 25.5% | [6] 0.2%

Cc1ccc(NC(=O)C(c2ccccc2)c2ccccc2)cc1
inactive: [1] 0.15% | [2] 19.4% | [3] 3.8% | [4] -2.55% | [5] 20.2% | [6] 6.75%

O=c1c(Br)c(-c2ccccc2)[nH]c2ccccc12
inactive: [1] 2.95% | [2] -12.8% | [3] -32.5% | [4] 0.9% | [5] -5.7% | [6] 7.7%

O=C(Nc1cccnc1)c1ccc([N+](=O)[O-])s1
inactive: [1] 11.1% | [2] 0.6% | [3] 29.3% | [4] 9.25% | [5] 11.1% | [6] 16.1%

Cc1ccc(C)c(N=C2NC(=O)C(CC(=O)Nc3ccc(Cl)cc3Cl)S2)c1 (stereo unspecified)
inactive: [1] -7.5% | [2] 2.75% | [3] -9.65% | [4] 24.7% | [5] -10.9% | [6] -32.6%

CCOC(=O)c1c2cccccc-2nc1Nc1cccc2c(C)ccnc12
inactive: [1] 11.7% | [2] -21% | [3] -2.8% | [4] 9.7% | [5] -16.1% | [6] 5.55%

CCOC(=O)c1ccc(-c2cccs2)[nH]1
inactive: [1] -35.3% | [2] -1.25% | [3] 3.95% | [4] -1.25% | [5] 27% | [6] -11.9%

COc1cc(C(C)C)c(Oc2c(C)c(OC)cc(C(C)C)c2O)cc1C (tested in a mixture with another compound)
inactive: [1] -7.5% | [2] -21.4% | [3] -9.6% | [4] -11.1% | [5] 7.9% | [6] 7.4%

N#CC1(c2ccccc2)C(c2ccccc2)CC(O)(c2ccccc2)C(C(=O)c2ccccc2)C1c1ccccc1 (stereo unspecified)
inactive: [1] 19.9% | [2] 4.75% | [3] 3.5% | [4] 14.3% | [5] -1.1% | [6] -3.5%

CC(=O)Nc1nc(C)c(S(=O)(=O)Cl)s1
inactive: [1] 27.5% | [2] 10.4% | [3] 33% | [4] 23.2% | [5] 14.8% | [6] 19.6%

COc1cc(NCCC2CCCCN2C)c2ncccc2c1 (stereo unspecified)
inactive: [1] -3.9% | [2] -22.4% | [3] 8.55% | [4] 1.8% | [5] 13.6% | [6] 22.1%

C[N+]12C=CC=C1C(N1CCCC1)c1sc(-c3ccc(Cl)cc3)cc12 (stereo unspecified)
inactive: [1] 7.9% | [2] -11.3% | [3] 22% | [4] 7.3% | [5] 0.55% | [6] 16.4%

CCC(c1cccc(OC)c1)C(C(=O)O)c1ccc(OC)cc1 (stereo unspecified)
inactive: [1] 5% | [2] 17.5% | [3] 12.6% | [4] 7.15% | [5] 7.35% | [6] 27.2%

CCOC(=O)c1cc2c(cn1)[nH]c1cccc(N)c12
inactive: [1] -10.3% | [2] -39.5% | [3] 7.05% | [4] 5.85% | [5] -3.5% | [6] -9.55%

COc1cc([C@H]2c3[nH]c4ccccc4c3C[C@H]3COC(=O)N32)cc(OC)c1O
inactive: [1] 56.5% | [2] 9.85% | [3] 25% | [4] 12.1% | [5] 18.9% | [6] 51.9%

NC(=O)c1csc(N)n1
inactive: [1] 4.4% | [2] 3.95% | [3] 0% | [4] 3.55% | [5] 9.3% | [6] -7.7%

CC(C)NC(=O)C1C2C=CC(CC2)C1C(=O)NC(C)C (stereo unspecified)
inactive: [1] 6.2% | [2] 20.1% | [3] 22.6% | [4] -5.7% | [5] 11.3% | [6] 10.2%

O=C(NSNc1ccccc1)c1ccccc1
inactive: [1] 0.8% | [2] -3% | [3] -7.6% | [4] -69.7% | [5] -0.6% | [6] -4.05%

OC(CNc1ncccn1)(c1ccccc1)c1ccccc1
inactive: [1] -0.25% | [2] -24.8% | [3] -0.7% | [4] 13% | [5] 8.8% | [6] -17.1%

Cn1cnc2c([nH]c(=O)n2C2OC(CO)C(O)C2O)c1=N (stereo unspecified)
inactive: [1] 13.5% | [2] 1.05% | [3] 2% | [4] -35.4% | [5] 3.55% | [6] 9.55%

COc1cc(C)c(O)c(C/C=C(\C)CC2=C[C@@]3(C)CCC[C@@]3(C)[C@]3(CC(O)C(C)(C)O3)O2)c1 (stereo partly specified)
inactive: [1] 21.1% | [2] 6.2% | [3] -8.5% | [4] 4.75% | [5] 4.95% | [6] 10%

C1=Cc2nc1c(-c1ccncc1)c1ccc([n-]1)c(-c1ccncc1)c1nc(c(-c3ccncc3)c3ccc([n-]3)c2-c2ccncc2)C=C1.[Zn+2]
inactive: [1] -20.6% | [2] -9.45% | [3] -8.95% | [4] 15.7% | [5] 18.9% | [6] -3.65%

O=c1n(-c2ccc(Cl)c(Cl)c2)c(=O)n(-c2ccc(Cl)c(Cl)c2)c(=O)n1-c1ccc(Cl)c(Cl)c1
inactive: [1] 3.5% | [2] 5.25% | [3] 9.35% | [4] -44.1% | [5] -3.85% | [6] 4.3%

COc1ccc2c(c1)C(=O)C1CC(=O)CCC21 (stereo unspecified)
inactive: [1] -6.45% | [2] -10.4% | [3] -8.9% | [4] -21.8% | [5] -30.6% | [6] -8.9%

OCCN(CO)CCO
inactive: [1] -23.8% | [2] 6.35% | [3] -0.25% | [4] -2.6% | [5] 2.6% | [6] -25.2%

Cc1cccc(C)c1NC(=O)/C(Cc1nc2ccc([N+](=O)[O-])cc2[nH]c1=O)=N\NC(N)=O
inactive: [1] 55.4% | [2] 50.6% | [3] 30.9% | [4] 8.85% | [5] 66.5% | [6] 41.4%

CCC1OC(=O)CC(O)C(C)C(OC2OC(C)CC(N(C)C)C2O)C(CC=O)CC(C)C(=O)/C=C/C2(C)OC2C1C (stereo unspecified)
inactive: [1] -6.9% | [2] -7.55% | [3] -11.3% | [4] -1.55% | [5] -14% | [6] 1.8%

N=C(N)Cn1cnc2ccccc21
inactive: [1] -13.7% | [2] -10.3% | [3] -9.65% | [4] 14.9% | [5] 3.8% | [6] -18.4%

Nc1nc(-c2ccccc2)nc2[nH]ncc12
inactive: [1] -5.45% | [2] -3.5% | [3] -11.2% | [4] -10.2% | [5] 1.6% | [6] 5.75%

CCC(=O)Nc1ccccc1-c1ccccc1
inactive: [1] 25.6% | [2] 19% | [3] 16.9% | [4] 7.6% | [5] -1.8% | [6] 2.5%

CCCc1cc(=O)oc2c3c(cc(OC(C)C)c12)O[C@H](C)[C@H](C)[C@@H]3O
inactive: [1] 3.55% | [2] 0.15% | [3] -10.8% | [4] -1.45% | [5] -7.6% | [6] 18.8%

NC(=O)C(CNCc1ccccc1)NCc1ccccc1 (stereo unspecified)
inactive: [1] -1.5% | [2] 14.2% | [3] 3.1% | [4] -8.5% | [5] 3.6% | [6] -11.4%

O=C(O)COc1cc(Cl)cc(F)c1Cl
inactive: [1] -23.6% | [2] 4.1% | [3] -9.4% | [4] -33.2% | [5] -7.85% | [6] -2.55%

COC1=C(OC)CCC(/C(C#N)=C/c2ccc(OC)c(OC)c2)=C1
inactive: [1] 18.8% | [2] -3.45% | [3] -10% | [4] -11.8% | [5] -0.9% | [6] 25.4%

CCN(CC)c1ccccc1-c1ccccc1
inactive: [1] 34.9% | [2] 20.1% | [3] 1.05% | [4] -58.6% | [5] 6.05% | [6] 20.1%

CCOC(=O)/C(C#N)=C(O)/C(=C\c1ccc(Br)cc1)NC(=O)c1ccccc1
inactive: [1] -29.9% | [2] -12.9% | [3] -24.2% | [4] 13.2% | [5] -4.25% | [6] -15.1%

O=C(c1cccs1)N(C(=S)N1CCN(c2ccccc2)CC1)c1ccccc1
inactive: [1] -2.7% | [2] -11.1% | [3] 4.55% | [4] -7.8% | [5] -30.4% | [6] -4.3%

O=C(O)CCN(CCC(=O)O)S(=O)(=O)c1ccccc1
inactive: [1] -4.55% | [2] -43.4% | [3] -4.65% | [4] -103% | [5] -17.6% | [6] 22.9%
